Assay outcomes (PubChem BioAssay)
An excerpt weighted towards active compounds, which were near 21% of everything screened.
Pf growth 48h – inhibits P. falciparum growth in the first generation, 48 h. P. falciparum luciferase growth in erythrocytes, 48 h. Potency, µM (doses to about 28.7 µM), for the others: at the highest dose activity change, negative = inhibition, hits mostly inhibitors. 5.9% of 310,000 active. AID 504832; note: potency is the fitted concentration of half-maximal effect; % is set by controls: 0 for no effect and ±100 for the full control effect
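In quantitative HTS format, infected erythrocytes bearing luciferase-reporter parasites were treated for a single generation at 37 C. Luminescence after adding detection reagent served as the growth measure.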
CHX counter – affects cycloheximide protein synthesis inhibition readout, counter-screen; 12% of 300,000 active; AID 2314; cell reporter, cycloheximide protein synthesis inhibition counterscreen; max response, %; in the data active = max response mostly above about 13%, no sharp cut-off; inactive = mostly below about 14%; note: read at 38.3 µM for the half of the compounds with a filed dose; 0% is about no effect
Pf growth 96h – P. falciparum growth inhibition at 96 hours; P. falciparum luciferase reporter growth, 96 h; 6.9% of 320,000 active; Potency, µM (highest dose often 28.7 µM), inactives show at the top dose activity change, negative = inhibition, hits mostly inhibitors; AID 504834; note: potency is the fitted concentration of half-maximal effect; % is set by controls: 0 for no effect and ±100 for the full control effect
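96 h incubation, 37 C, 5% CO2, of luciferase-reporter P. falciparum-infected RBCs (2% hematocrit, 0.05% parasitemia final) with test compounds; endpoint luminescence.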
NS1 function inh – inhibitors of influenza NS1 protein function; AID 2326; 0.4% of 270,000 active; Potency, µM (highest dose often 46.1 µM), for inactives: at the top dose activity, positive = more growth; calls by dose curve; note: potency is the fitted concentration of half-maximal effect; actives are rising curves; nearly all actives have a fitted effect of over 50% in size
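Recovery from NS1-induced slow growth read by OD600 in budding yeast switched to galactose assay medium (pH 6.0, -URA) at 1:100 dilution. Compound 23 nl per well; the matching strain lacking NS1 serves as control.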
Shiga toxin inh – inhibitors of Shiga toxin in Vero cells | inhibition, % at 38.7 µM | AID 2315 | Vero cells, Shiga toxin protein synthesis inhibition reporter | 9.2% of 290,000 active; in the data active = inhibition mostly above about 28%, no sharp cut-off; inactive = mostly below about 43%; note: 0% is about no effect
SARS PLpro yeast – inhibitors of SARS-CoV papain-like protease in yeast | S. cerevisiae expressing SARS-CoV PLpro, growth rescue | Potency, µM (titrated, usually from 32.9 µM), for the others: at the highest dose activity, positive = growth rescue, most hits filed as activators | 0.19% of 330,000 active; calls by dose curve; note: potency is the fitted concentration of half-maximal effect; 0% is about no effect; nearly all actives have a fitted effect of over 55% in size
* marks the source's active call; other numbers are inactive results; ? = inconclusive; · = not tested or not shown. Unless noted, calls come from the whole dose curve; as a rule, active = well fitted inhibition curve with a large enough effect; inconclusive = small, poorly fitted or top-dose-only effect, or another doubt; inactive = no such curve, though single readings can be large or run the other way.

SMILES | Pf growth 48h | CHX counter | Pf growth 96h | NS1 function inh | Shiga toxin inh | SARS PLpro yeast
COc1ccc(NC(=O)CC2CCCC2)cc1OC | 0% | 15 | -16% | -2% | -5 | 0%
O=C(OCc1nnc(-c2ccccc2)o1)c1ccc2ccccc2n1 | 29% | 12* | 23% | -31% | 26* | -11%
O=S(=O)(c1ccc(NC(=S)N/N=C/c2c3ccccc3cc3ccccc23)cc1)N1CCOCC1 | 3.3µM* | 9 | ? | 9% | 27 | 1%
CSc1nnc(C2CCN(CC(=O)Nc3ccccc3N3CCOCC3)CC2)n1C | -26% | -7 | ? | 0% | -4 | 0%
CC(=O)OC(C(=O)NC1CCCCC1)c1cccc(F)c1 (stereo not drawn) | 12% | -2 | 0% | 8% | -5 | 6%
Cc1cccc(NC(=O)CN(CC2CCCO2)C(=O)c2oc3ccccc3c2C)c1C (stereo not drawn) | ? | · | -24% | · | · | 1%
CCc1ccc(NC(=O)C2CCN(S(=O)(=O)c3cnc[nH]3)CC2)cc1 | ? | 0 | 13µM* | -8% | -8 | -5%
CC(NC(=O)CN1CCN(c2ccccc2F)CC1)c1ccccc1 (stereo not drawn) | -5% | 1 | ? | 4% | -7 | 25%
O=C(NCCC(=O)N1CCN(c2ccc(F)cc2)CC1)c1ccco1 | -17% | · | 4% | · | · | -3%
COc1ccc(OCC(=O)Nc2ccc3oc(-c4ccncc4)nc3c2)cc1 | 0% | 1 | 95% | 5% | -12 | -1%
Cc1cccc(NC(=O)Nc2ccc(Cl)cc2)n1 | 117% | 22* | -12% | -19% | 39* | -4%
CCCn1c(=N)n(CC(=O)c2cccs2)c2ccccc21 | -5% | -5 | 27% | 0% | -6 | 4%
c1ccc(OCc2nc(-c3cccs3)no2)cc1 | · | 45* | 248% | -12% | 76* | 2%
CCOc1ccc(OCc2cccc(C(=O)N3CCOCC3)c2)cc1 | 141% | 101* | 33% | -7% | 127* | 5%
O=C(COC(=O)COc1ccc(Cl)cc1)NCc1cccs1 | 11% | 4 | 36% | -9% | -6 | 2%
Cn1cccc1-c1cc(C(=O)N/N=C/c2ccc([N+](=O)[O-])cc2)[nH]n1 | 21% | -7 | 2% | 12% | 5 | 3%
Cc1cccc(C(=O)NCC(=O)N2CCN(S(=O)(=O)c3ccc4c(c3)OCCO4)CC2)c1 | ? | · | -24% | · | · | 2%
Cc1cc(C[n+]2ncsc2N)c2ncccc2c1 | -36% | -4 | -90% | -1% | -13 | -2%
Cc1sc(NC(=O)Cc2ccc3c(c2)OCO3)nc1-c1ccc2c(c1)CCN2C(=O)c1ccc(F)cc1 | 9.3µM* | -5 | 5% | 17% | -8 | 29%
COCCn1c(-c2ccc(Br)cc2)nc2oc3cc(OC)ccc3c(=O)c2c1=O | 8.3µM* | -4 | ? | -33% | -4 | 2%
COc1ccc(OCCNC(=O)C(c2ccccc2)c2ccccc2)cc1 | 10µM* | 5 | 6% | 6% | -9 | 3%
Cc1cccc(-n2ccnc2SCC(=O)Nc2nccs2)c1 | 57% | 29* | 0% | -24% | 58 | 5%
CCOC(=O)CNC(=O)Nc1cc(C(C)(C)C)nn1-c1ccccc1 | 3% | 37* | 32% | -10% | -4 | 1%
O=C(CC1OC(=O)c2ccccc21)Nc1cc(Cl)ccc1N1CCOCC1 (stereo not drawn) | · | · | · | · | · | -1%
Cc1c(OCC(=O)NCC2CCC(C(=O)O)CC2)ccc2c(-c3ccccc3)cc(=O)oc12 (stereo not drawn) | ? | -1 | ? | 9% | 47 | 0%
SMILES | Pf growth 48h | CHX counter | Pf growth 96h | NS1 function inh | Shiga toxin inh | SARS PLpro yeast
COC(=O)CSc1nc(C)c(Oc2ccccc2)c(=O)[nH]1 | -1% | -3 | ? | 0% | 12 | -2%
CCN(CC)c1nc(N)c([N+](=O)[O-])c(NCCO)n1 | 8% | 1 | 0% | -1% | -4 | 9%
COc1ccc(N2C(=O)CCC(C(=O)O)C2c2ccc(F)cc2)cc1 (stereo not drawn) | 4% | -3 | 2.6µM* | 10% | -15 | -5%
O=C(NC1CCCCC1)C(c1ccccc1)N1CCc2ccccc21 (stereo not drawn) | · | -2 | 12µM* | 14% | 16 | -17%
COc1ccc(NC(=O)c2cccc([N+](=O)[O-])c2)cc1 | 271% | 59* | -33% | · | 76* | 1%
COc1cc(/C=C(\NC(=O)c2ccccc2)C(=O)Nc2cccc(O)c2)c([N+](=O)[O-])cc1OC | 4% | 2 | 0% | 9% | -12 | 1%
COc1ccc(C(=O)/C=C/c2cn(CN3CCN(C)CC3)c3ccccc23)cc1 | · | 43* | ? | -109% | 49* | -15%
Cc1ccccc1C(=O)NCC(=O)OC1CCCCC1=O (stereo not drawn) | 3% | · | 3% | · | · | 2%
CC(=O)c1cccc(NS(=O)(=O)c2ccc(NC(=O)N3CCCCC3)cc2)c1 | 4% | -2 | 10µM* | -5% | 17 | -4%
CCN(CC)C(=O)c1ncn(C)c1C(=O)N(CC)CC | · | · | · | · | · | 0%
Cc1n[nH]c(=S)n1/N=C/c1ccc(-c2ccccc2[N+](=O)[O-])o1 | 17% | 13* | · | -2% | 33 | 3%
O=C(Cn1cc(C(F)(F)F)cc(Cl)c1=O)NCc1ccc(Cl)cc1Cl | ? | -3 | ? | 16% | -6 | 13%
CC1(C)Cc2c(C#N)c(SCCO)nc(N3CCOCC3)c2CO1 | ? | -9 | ? | 1% | -9 | 2%
CCOc1ccccc1N1CCN(C(=O)NC(C)c2ccc(F)c(F)c2)CC1 (stereo not drawn) | ? | 5 | -25% | -4% | -8 | -2%
Clc1ccc(CN2CCN(c3ncnc4scc(-c5cccs5)c34)CC2)cc1 | · | -3 | 13µM* | -16% | -14 | ?
Cn1nc(C(=O)N2CCCc3ccccc32)c2ccccc2c1=O | -3% | 1 | 26% | · | -6 | 0%
CCn1ncc(Br)c1C(=O)Nc1ccc(C(=O)OC(C)C)cc1 | ? | 27* | · | -24% | 42 | -31%
C/C(=N\NC(=O)c1c[nH]c2ccccc12)c1ccc2c(c1)OCO2 | ? | 29* | 5.9µM* | · | 42* | 0%
Cc1cccc2sc(N(CCCN(C)C)C(=O)c3ccc(C(=O)c4ccccc4)cc3)nc12 | 6.6µM* | -12 | -102% | -32% | -17 | 0%
CCNc1nc(Oc2ccc(=O)[nH]n2)nc(N2CCOCC2)n1 | · | -2 | -15% | 1% | -16 | 1%
COc1ccc(CN(C)C(=O)/C=C/c2ccc(S(=O)(=O)N3CCCCCC3)cc2)cc1 | 9.3µM* | · | 13µM* | · | · | 0%
O=C1c2ccccc2C(=O)C1(O)O | 1% | · | 74% | · | · | 2%
